# Source: PubChem (several laboratories)
# Only some compounds are listed: those with a hit (about 4.1% of all), similar ones and a draw of the others.
# Jurkat NFkB inh – inhibitors of the PMA/ionomycin-induced NF-kB reporter in Jurkat cells; AID 435003; PMA/ionomycin-induced NF-kB luciferase reporter, luminescence; inhibition, % at 4 µM; hit rate 0.53% among 330,000; in the data active means inhibition above about 50%
# Mdm2 MdmX PPI – human Mdm2/MdmX binding inhibition; SaOS-2 split-luciferase Mdm2/MdmX complementation, luminescence; hit rate 3% among 330,000; inhibition, % at 8 µM; O15151+Q00987;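 active means inhibition of at least 50% at 8 µM in the primary screen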
# KLF5 inh – suppresses KLF5 promoter-driven expression | DLD-1 KLF5 promoter-luciferase reporter, luminescence | inhibition, % at 5 µM | hit rate 0.23% among 290,000;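 active means inhibition above a per-plate limit of that plate's mean compound inhibition plus 3 SD, cut at about 60% in these data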;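 further: higher means less KLF5 promoter-driven luciferase light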
# aSyn 5UTR inh – 5' untranslated region of α-synuclein, MLPCN primary screen. alpha-synuclein 5'UTR reporter, inhibitor activity. inhibition, % (tested at 7.5 µM). hit rate 0.82% among 300,000; in the data active means inhibition above about 60%;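 further: H4 neuroglioblastoma cells stably carrying SNCA 5'UTR luciferase fusion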
# Gli-Sufu block – antagonists of Gli-Sufu signaling; hit rate 0.74% among 340,000; Sufu-KO-LIGHT fibroblasts, Gli luciferase reporter luminescence; inhibition, % at 5 µM;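 active means inhibition above about 55%, limit read from the data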
# 697 NFkB inh – inhibitors of the PMA/ionomycin-induced NF-kB reporter in 697 B cells; hit rate 0.33% among 330,000; AID 435022; inhibition, % at 4 µM; 697 B-cell NF-kB luciferase reporter, 16 h; in the data active means inhibition above about 35%
# Jurkat NFkB conf – lowers PMA/ionomycin-induced NF-kB signal in Jurkat cells; hit rate 27% among 2,700; inhibition, % at 4 µM; Jurkat NF-kB luciferase, 16 h; shares compounds with Jurkat NFkB inh;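 active means inhibition reaching about 45% at 4 µM in either replicate, limit read from the data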
# Hits are given with their value; 0 = inactive; ? = inconclusive; - = no result shown.
SMILES,Jurkat NFkB inh,Mdm2 MdmX PPI,KLF5 inh,aSyn 5UTR inh,Gli-Sufu block,697 NFkB inh,Jurkat NFkB conf
COc1cccc2sc3cc(C#CC4(O)CCCCC4)ccc3c(=O)c12,0,0,-,-,0,0,-
c1ccc(C2C3=C(CCCC3)Nc3ncnn32)cc1 (stereo not given),0,0,0,0,0,0,-
COC(=O)Cc1ccc(NC(=S)NC2CC2)cc1,0,0,0,0,0,0,-
O=C(N/N=C/c1coc2ccc(Cl)cc2c1=O)c1cc(O)cc(O)c1,0,0,0,0,0,0,-
Cn1cnc([N+](=O)[O-])c1N=C(N)N,0,0,0,0,0,0,-
CC(C)(C)c1ccc(OCCNC(=O)c2ncn[nH]2)cc1,0,0,0,0,0,0,-
Cc1ccc(Nc2nc(N/N=C/c3c[nH]c4ccccc34)nc(N3CCOCC3)n2)cc1,89,0,0,0,0,0,0
N#C/C(=N\Nc1ccc(Cl)cc1)C(=N)N1CCCCC1,0,0,0,0,0,0,0
COc1ccc(/C=N/NC(=O)c2cccnc2)cc1CN1CCCc2ccccc21,0,0,0,0,-,0,-
CC(C)CNS(=O)(=O)c1ccc(CCC(=O)NCCc2ccccc2)cc1,0,0,0,0,0,0,-
COc1ccc(-n2c(O)c(/C=N/NS(=O)(=O)c3ccc(C)cc3)c3ccccc3c2=O)cc1OC,0,0,0,0,0,0,-
N=c1n(Cc2ccccc2)c2ccccc2n1CC(O)c1ccco1 (stereo not given),0,0,0,0,0,0,-
Cc1cccc(-c2ncc(CN3CCCC(CO)(Cc4ccccc4C)C3)cn2)c1 (stereo not given),0,0,0,0,0,0,-
COc1ccc(COC(=O)N/N=C(\C)CC(=O)Nc2ccc(Cl)cn2)cc1,0,0,0,0,0,0,-
CC1=C(C(=O)OC2CCCCCC2)C(c2ccc(C)o2)C2=C(CCCC2=O)N1 (stereo not given),0,0,0,0,0,0,-
COc1ccc(Cl)cc1-n1c(=S)sc2c(=O)[nH]c(SCC(=O)C(C)(C)C)nc21,0,0,0,0,0,0,-
O=C(Nc1cccc([N+](=O)[O-])c1)N1CCCCCC1,0,0,0,0,-,0,-
CCN(CC)CCn1c(=N)n(CC(O)COc2cccc(C)c2)c2ccccc21 (stereo not given),0,0,0,0,0,0,-
CCN=c1scc(C)n1/N=C/c1ccc(O)c(O)c1O,0,0,0,0,0,0,-
O=C(O)CSc1ncnc2scc(-c3ccc(Br)cc3)c12,0,0,0,0,0,0,-
CCN1C[C@@H]2[C@@H]3C(=O)N(C)C(=O)[C@@H]3[C@](CC)(C1=O)N2C(=O)c1ccc(C)cc1,-,-,-,-,0,-,-
COc1ccc(N(C(=O)c2ccco2)C(C(=O)NC2CCCCC2)c2cccs2)cc1OC (stereo not given),0,0,0,0,0,0,-
CCOC(=O)Cn1c(=NC(=O)c2sc3ccccc3c2Cl)sc2cc(S(N)(=O)=O)ccc21,-,-,0,0,0,-,-
COc1ccc(Cl)cc1Nc1cc(C)nc2ccccc12,54,0,-,0,0,0,0
COC(=O)N(C)c1nc2ccccc2s1,0,0,0,0,0,0,-
SMILES,Jurkat NFkB inh,Mdm2 MdmX PPI,KLF5 inh,aSyn 5UTR inh,Gli-Sufu block,697 NFkB inh,Jurkat NFkB conf
C=CCOCCN(CC)CC,-,-,0,0,0,-,-
COc1ccc(OC)c(Nc2cc(C)nc3ccccc23)c1,67,0,0,0,0,0,0
Cc1ccc(/C=C2/NC(=O)N(Cc3ccccc3)C2=O)o1,0,0,0,0,0,0,-
Cc1ccc(O)c(-c2cc(-c3ccc(F)cc3)no2)c1,0,0,0,0,0,0,0
COc1ccc(/C=C2\CC/C(=C\c3ccc(OC)c(OC)c3)C2=O)cc1OC,0,0,0,0,0,0,-
CCc1ccc(/C=N/NC(=O)c2cc(C3CC3)nc3ccccc23)s1,58,0,0,0,0,0,0
Cc1cc(N/C=C/C(=O)c2ccccc2)ccc1Br,0,0,0,0,0,0,0
COc1ccc(Nc2nc(N3CCCC3)c3ccccc3n2)cc1,58,0,0,0,0,0,0
CCc1[nH]nc2c1C(c1ccsc1)C(C#N)=C(N)O2 (stereo not given),0,0,0,0,0,0,-
CC(Sc1nnc2ccccn12)C(=O)Nc1ccc2c(c1)OCO2 (stereo not given),0,0,0,0,0,0,-
CCCCC(=O)NC(c1ccc(OC)c(OC)c1)c1c(O)ccc2ccccc12 (stereo not given),0,0,0,0,0,0,-
O=C(COc1ccccc1)Nc1cccc(-c2nc3cc4ccccc4cc3[nH]2)c1,0,0,0,0,0,0,0
Cc1cc2nc(-c3ccc(SCC(=O)Nc4ccc(S(=O)(=O)NC5CC5)cc4)nc3)[nH]c2cc1C,0,0,0,0,0,0,0
Cc1cc(NC(=O)/C(C#N)=C/c2ccco2)n(-c2ccccc2)n1,0,0,0,0,0,0,-
Cc1ccc(S(=O)(=O)NCc2ccc(C(=O)N3CCN(c4ccc([N+](=O)[O-])cc4)CC3)cc2)cc1,59,0,0,0,0,0,53
O=C(Nc1ccc2oc(-c3ccccc3)nc2c1)C1CCCO1 (stereo not given),0,0,0,0,0,0,-
Cc1ccc(C(=O)Nc2ncc(Cc3ccc(SC(F)F)cc3)s2)cc1,64,0,0,0,0,0,48
Cc1nnc(SCC(=O)N2c3ccccc3CC2C)[nH]c1=O (stereo not given),0,0,0,0,0,0,-
COc1ccc(NC(=O)COC(=O)Cn2cnc3ccccc32)cc1,0,0,-,-,0,0,-
COc1ccc(N2CCN(C(=O)c3ccc(CNS(=O)(=O)c4ccc(C)cc4)cc3)CC2)cc1,0,0,0,0,0,0,-
CN(C)c1ccc(N/C=C/C(=O)c2ccccc2)cc1,0,0,0,0,0,0,0
Cc1c(C(=O)OC2CCCC2C)[nH]c2c1C(=O)CCC2 (stereo not given),0,0,0,0,0,0,-
CC1=NN(C(=O)Cn2nc([N+](=O)[O-])c(Br)c2C)C(O)(C(F)(F)F)C1 (stereo not given),0,0,0,0,0,0,-
O=S(=O)(NC1CCCCC1)c1ccc(Cl)nc1,0,0,0,0,0,0,-
Cc1cccnc1NC(=S)NC(=O)c1cccs1,0,0,0,0,0,0,0
SMILES,Jurkat NFkB inh,Mdm2 MdmX PPI,KLF5 inh,aSyn 5UTR inh,Gli-Sufu block,697 NFkB inh,Jurkat NFkB conf
Cc1cc(C(=O)Nc2ccc3ccccc3c2)c(C)o1,0,0,0,0,0,0,0
CCN(CC)C(=O)c1ccc2nc3ccccc3nc2c1,0,0,0,?,0,0,-
CC(=O)c1ccc(N2CCN(c3ccc(S(=O)(=O)NCCCN(C)C)cc3[N+](=O)[O-])CC2)cc1,0,0,0,0,0,0,-
CC1CCN(Cc2nnnn2CCCC(=O)NCCc2cnn(C)c2)CC1,0,0,0,0,0,0,-
Cc1ccc(-n2c(C(C)C)nc3oc4ccccc4c(=O)c3c2=O)cc1,0,0,0,0,0,0,0
Cc1ccc(C(=O)Nc2ccccc2N2CCCC2)cc1,0,0,0,0,0,0,-
CC(=Nc1ccc(Br)cc1)c1sc2ccccc2c1O,0,0,0,0,0,0,0
Cc1c(Cl)cn2c(=O)cc(CN3CCN(c4ccc(F)cc4)CC3)nc2c1Cl,0,0,0,0,-,0,-
CCn1cc(CN2CCCC(C(=O)Nc3cccc(-c4cc5ccccc5[nH]4)c3)C2)c(C)n1 (stereo not given),0,0,0,0,0,0,-
